Source: the supplement of paper PMC10849652
The full data set covers some 8,800 targets. This sample favours those with a hit. About 0.5% of all pairs of compound and target were hits. Unmarked numbers belong to inactive results.

Columns and labels:
Assay in all cases: log2 fold change, soluble protein after heating vs DMSO (PISA); higher = thermal stabilisation; K562 lysate, 10 uM; active = over 0.2 and 3.5 SD of the protein, either way, in both replicates (recomputed)
erlotinib = compound: C#Cc1cccc(Nc2ncnc3cc(OCCOC)c(OCCOC)cc23)c1 [erlotinib]
Summary of the method: (§1)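 Soluble protein was defined as the supernatant remaining after 21,000xg for 90 min, following pooling of heated aliquots and adjustment to 0.5% NP-40 at 4°C. Before that, crude K562 extract at 1 mg/mL protein in PBS pH 7.4 with 1 mM MgCl2 was treated with 10 μM compound for 30 min and heated for 3 min across 48°C-58°C. Quantification used TMTpro 16plex LC-MS/MS with channel sums equalised, and values are log-two fold changes in thermal stability relative to solvent controls from duplicates.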

[1] = compound: C/C(=N\NC(=O)C1=CC(=CC=C1)S(=O)(=O)N2CCOCC2)/C3=C(C=CC(=C3)Cl)O
Summary of the method: as §1

[2] = compound: C1=CC(=CC=C1C2=NC3=C(N2)C=C(C=C3)C(=O)N)OC4=CC=C(C=C4)Cl
Summary of the method: as §1

[3] = compound: C1=CC2=C(C=CC(=C2)/C=C\3/C(=O)NC(=NCC4=CC=CS4)S3)N=C1
Summary of the method: as §1

[4] = compound: C1=CC2=NC=CN=C2C=C1/C=C/3\C(=O)NC(=O)S3
Summary of the method: as §1

[5] = compound: C1=CC=C(C=C1)C2=NC(=C(N2)C3=CC=NC=C3)C4=CC(=C(C=C4)Cl)O
Summary of the method: as §1

[6] = compound: C1=CC=C2C(=C1)C3=NNC4=CC=CC(=C43)C2=O
Summary of the method: as §1

[7] = compound: C1CCN(C1)C(=O)NC2=CC=CC(=C2)NC3=NC=C(C(=N3)NCCC4=CN=CN4)Br
Summary of the method: as §1

[8] = compound: C1CN(CCC1(CC2=CC=C(C=C2)Cl)N)C3=NC=NC4=C3C=CN4
Summary of the method: as §1

IRAK-1-4 Inhibitor I = compound: C1COCCN1CCN2C3=CC=CC=C3N=C2NC(=O)C4=CC(=CC=C4)[N+](=O)[O-] [IRAK-1-4 Inhibitor I]
Summary of the method: as §1

ibrutinib = compound: C=CC(=O)N1CCC[C@@H](n2nc(-c3ccc(Oc4ccccc4)cc3)c3c(N)ncnc32)C1 [ibrutinib]
Summary of the method: as §1

[9] = compound: CC(=O)c1cnc2ccc(-c3cc(Cl)c(O)c(Cl)c3)nc2c1N[C@H]1CC[C@H](CN(C)C)CC1
Summary of the method: as §1

ralimetinib = compound: CC(C)(C)Cn1c(N)nc2ccc(-c3[nH]c(C(C)(C)C)nc3-c3ccc(F)cc3)nc21 [ralimetinib]
Summary of the method: as §1

[10] = compound: CC(C)(O)CC(=O)NCCn1ccc2ncnc(Nc3ccc(Oc4cccc(C(F)(F)F)c4)c(Cl)c3)c21
Summary of the method: as §1

[11] = compound: CC(C)C1=C2N=C(C=C(N2N=C1)NCC3=CC=CC=C3)NCCCCCCN
Summary of the method: as §1

[12] = compound: CC1=C(C(CC(=O)N1)C2=CC=C(C=C2)C(F)(F)F)C(=O)NC3=C(C=C4C(=C3)C=NN4)F
Summary of the method: as §1

[13] = compound: CC1=C(C2=C(C=C1)C(=O)C3=CC=CC=C3N2CCCN)C
Summary of the method: as §1

[14] = compound: CC1=C(C=C(C=C1)NC(=O)C2=CC(=CC=C2)C(C)(C)C#N)NC3=CC4=C(C=C3)N=CN(C4=O)C
Summary of the method: as §1

[15] = compound: CC1=C(C=C(C=C1)NC(=O)C2=CC(=CC=C2)N(C)C)NC(=O)C3=CC=C(C=C3)O
Summary of the method: as §1

[16] = compound: CC1=CC=C(C=C1)SC2=C3C=C(SC3=CN=C2)C(=O)N
Summary of the method: as §1

Sequence of UniProt Q9BUL8 (Q9BUL8 whole entry, looked up): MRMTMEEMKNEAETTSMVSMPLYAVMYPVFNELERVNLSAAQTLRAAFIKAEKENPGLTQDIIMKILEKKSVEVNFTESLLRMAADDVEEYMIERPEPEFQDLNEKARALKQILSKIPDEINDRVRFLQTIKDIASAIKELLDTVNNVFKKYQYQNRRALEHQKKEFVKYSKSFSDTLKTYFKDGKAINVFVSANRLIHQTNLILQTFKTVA
Sequence of UniProt P11309 (P11309 whole entry, looked up): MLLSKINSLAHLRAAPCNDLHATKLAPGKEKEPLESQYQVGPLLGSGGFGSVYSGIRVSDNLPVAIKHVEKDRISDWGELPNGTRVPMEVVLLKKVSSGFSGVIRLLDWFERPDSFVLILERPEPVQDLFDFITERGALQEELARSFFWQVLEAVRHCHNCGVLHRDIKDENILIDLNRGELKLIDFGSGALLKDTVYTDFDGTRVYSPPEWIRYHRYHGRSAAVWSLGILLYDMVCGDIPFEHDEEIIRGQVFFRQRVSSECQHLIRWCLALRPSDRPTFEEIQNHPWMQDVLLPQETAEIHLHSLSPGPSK
Sequence of UniProt Q8IZ21 (Q8IZ21 whole entry, looked up): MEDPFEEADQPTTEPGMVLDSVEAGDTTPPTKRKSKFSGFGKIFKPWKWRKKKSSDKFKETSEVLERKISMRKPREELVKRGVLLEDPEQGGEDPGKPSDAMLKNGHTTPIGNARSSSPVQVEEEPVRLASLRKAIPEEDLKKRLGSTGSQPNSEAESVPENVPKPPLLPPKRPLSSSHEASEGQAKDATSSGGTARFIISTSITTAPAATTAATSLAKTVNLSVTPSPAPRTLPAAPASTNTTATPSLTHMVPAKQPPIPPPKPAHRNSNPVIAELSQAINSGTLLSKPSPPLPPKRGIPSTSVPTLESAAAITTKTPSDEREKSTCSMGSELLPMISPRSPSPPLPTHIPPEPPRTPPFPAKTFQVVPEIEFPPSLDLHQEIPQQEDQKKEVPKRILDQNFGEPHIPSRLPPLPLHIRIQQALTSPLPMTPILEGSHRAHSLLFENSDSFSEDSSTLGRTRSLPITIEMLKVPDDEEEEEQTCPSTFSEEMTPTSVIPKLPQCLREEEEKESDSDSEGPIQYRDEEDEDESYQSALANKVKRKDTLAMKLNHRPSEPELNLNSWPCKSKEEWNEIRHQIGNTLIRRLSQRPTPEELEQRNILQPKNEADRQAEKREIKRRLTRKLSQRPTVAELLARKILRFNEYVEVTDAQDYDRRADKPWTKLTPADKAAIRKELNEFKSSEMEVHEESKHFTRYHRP
Sequence of UniProt Q8TCD6 (Q8TCD6 whole entry, looked up): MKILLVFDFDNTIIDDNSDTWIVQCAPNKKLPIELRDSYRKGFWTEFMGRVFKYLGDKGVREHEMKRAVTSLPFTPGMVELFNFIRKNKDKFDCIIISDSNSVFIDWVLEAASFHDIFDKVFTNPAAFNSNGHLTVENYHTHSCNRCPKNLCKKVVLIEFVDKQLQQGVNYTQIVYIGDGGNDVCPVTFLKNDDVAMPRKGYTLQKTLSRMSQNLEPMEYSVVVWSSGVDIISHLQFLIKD
Sequence of UniProt Q969Q6 (Q969Q6 whole entry, looked up): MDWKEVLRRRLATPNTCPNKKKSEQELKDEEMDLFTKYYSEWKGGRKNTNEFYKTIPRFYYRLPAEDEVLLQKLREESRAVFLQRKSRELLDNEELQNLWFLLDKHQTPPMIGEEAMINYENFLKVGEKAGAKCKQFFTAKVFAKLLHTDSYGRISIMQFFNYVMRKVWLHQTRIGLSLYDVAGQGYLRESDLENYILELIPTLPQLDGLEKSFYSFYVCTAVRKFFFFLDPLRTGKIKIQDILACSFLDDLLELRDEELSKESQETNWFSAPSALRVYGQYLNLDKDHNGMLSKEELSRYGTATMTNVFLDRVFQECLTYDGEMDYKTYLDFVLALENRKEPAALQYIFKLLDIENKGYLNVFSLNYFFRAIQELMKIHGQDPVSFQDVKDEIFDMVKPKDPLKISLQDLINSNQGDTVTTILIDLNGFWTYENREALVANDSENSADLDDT
Sequence of UniProt O60237 (O60237 whole entry, looked up): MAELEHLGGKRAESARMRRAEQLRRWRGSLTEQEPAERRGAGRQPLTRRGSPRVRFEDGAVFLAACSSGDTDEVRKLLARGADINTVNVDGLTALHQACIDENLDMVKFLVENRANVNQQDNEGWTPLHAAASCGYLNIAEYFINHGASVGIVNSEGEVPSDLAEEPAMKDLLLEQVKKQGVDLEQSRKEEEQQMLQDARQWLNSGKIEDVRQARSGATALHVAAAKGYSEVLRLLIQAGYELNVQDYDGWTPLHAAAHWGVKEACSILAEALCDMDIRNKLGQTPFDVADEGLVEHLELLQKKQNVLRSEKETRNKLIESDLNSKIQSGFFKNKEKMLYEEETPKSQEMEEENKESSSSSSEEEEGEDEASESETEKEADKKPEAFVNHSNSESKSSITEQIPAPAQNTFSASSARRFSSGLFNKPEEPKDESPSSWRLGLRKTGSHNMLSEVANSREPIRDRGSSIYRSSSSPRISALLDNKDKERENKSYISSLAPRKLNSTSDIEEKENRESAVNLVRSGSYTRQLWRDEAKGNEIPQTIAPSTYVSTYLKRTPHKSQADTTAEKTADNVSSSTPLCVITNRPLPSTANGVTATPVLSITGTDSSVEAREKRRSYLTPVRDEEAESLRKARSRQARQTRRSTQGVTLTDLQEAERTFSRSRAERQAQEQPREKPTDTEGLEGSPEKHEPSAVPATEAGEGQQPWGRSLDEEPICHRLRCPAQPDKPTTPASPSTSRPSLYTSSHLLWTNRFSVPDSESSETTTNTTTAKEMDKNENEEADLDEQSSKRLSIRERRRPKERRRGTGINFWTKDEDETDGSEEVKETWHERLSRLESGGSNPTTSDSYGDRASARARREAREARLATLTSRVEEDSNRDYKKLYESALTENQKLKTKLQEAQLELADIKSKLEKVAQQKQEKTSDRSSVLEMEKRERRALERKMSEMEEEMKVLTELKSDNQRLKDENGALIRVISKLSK
Sequence of UniProt O95336 (O95336 whole entry, looked up): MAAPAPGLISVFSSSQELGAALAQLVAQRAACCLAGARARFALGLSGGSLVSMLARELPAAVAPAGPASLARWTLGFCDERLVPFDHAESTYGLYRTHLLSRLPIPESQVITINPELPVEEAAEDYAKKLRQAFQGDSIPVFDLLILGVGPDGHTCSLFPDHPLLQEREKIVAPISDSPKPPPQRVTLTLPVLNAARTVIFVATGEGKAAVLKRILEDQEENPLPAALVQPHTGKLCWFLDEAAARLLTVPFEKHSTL
Sequence of UniProt Q9BTU6 (Q9BTU6 whole entry, looked up): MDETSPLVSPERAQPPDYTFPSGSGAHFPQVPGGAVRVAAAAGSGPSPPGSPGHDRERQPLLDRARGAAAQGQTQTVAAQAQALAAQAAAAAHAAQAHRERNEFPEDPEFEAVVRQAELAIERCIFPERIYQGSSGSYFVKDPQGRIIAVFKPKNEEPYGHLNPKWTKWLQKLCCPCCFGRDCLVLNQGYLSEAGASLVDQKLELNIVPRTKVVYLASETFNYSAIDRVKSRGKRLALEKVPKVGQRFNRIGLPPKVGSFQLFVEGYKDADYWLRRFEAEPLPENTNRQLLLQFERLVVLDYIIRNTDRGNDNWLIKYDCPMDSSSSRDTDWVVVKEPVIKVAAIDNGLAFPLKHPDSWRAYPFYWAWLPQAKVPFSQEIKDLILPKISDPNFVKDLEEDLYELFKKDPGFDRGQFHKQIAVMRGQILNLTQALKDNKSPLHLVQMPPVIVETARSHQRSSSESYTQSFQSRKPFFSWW
Sequence of UniProt Q93096 (Q93096 whole entry, looked up): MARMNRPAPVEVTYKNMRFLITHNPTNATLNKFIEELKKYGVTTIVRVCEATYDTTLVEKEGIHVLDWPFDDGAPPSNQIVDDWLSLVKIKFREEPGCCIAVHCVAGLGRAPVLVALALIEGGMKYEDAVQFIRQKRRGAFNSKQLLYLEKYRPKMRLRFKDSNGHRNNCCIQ
Sequence of UniProt O15530 (O15530 whole entry, looked up): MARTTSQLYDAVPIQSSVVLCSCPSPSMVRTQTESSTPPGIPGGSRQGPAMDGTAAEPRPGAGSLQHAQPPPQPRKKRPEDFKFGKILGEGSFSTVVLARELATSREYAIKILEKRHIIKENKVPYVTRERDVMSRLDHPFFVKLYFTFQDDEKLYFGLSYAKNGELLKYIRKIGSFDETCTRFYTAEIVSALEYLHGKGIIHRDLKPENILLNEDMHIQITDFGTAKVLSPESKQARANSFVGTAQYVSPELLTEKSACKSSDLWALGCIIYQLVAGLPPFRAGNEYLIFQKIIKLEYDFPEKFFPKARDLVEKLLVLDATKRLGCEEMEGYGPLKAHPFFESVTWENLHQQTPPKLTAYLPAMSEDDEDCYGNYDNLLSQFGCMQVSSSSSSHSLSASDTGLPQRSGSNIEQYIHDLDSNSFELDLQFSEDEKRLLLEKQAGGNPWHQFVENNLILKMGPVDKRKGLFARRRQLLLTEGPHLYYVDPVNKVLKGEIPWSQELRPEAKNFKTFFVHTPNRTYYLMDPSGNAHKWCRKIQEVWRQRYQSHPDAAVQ
Sequence of UniProt O43175 (O43175 whole entry, looked up): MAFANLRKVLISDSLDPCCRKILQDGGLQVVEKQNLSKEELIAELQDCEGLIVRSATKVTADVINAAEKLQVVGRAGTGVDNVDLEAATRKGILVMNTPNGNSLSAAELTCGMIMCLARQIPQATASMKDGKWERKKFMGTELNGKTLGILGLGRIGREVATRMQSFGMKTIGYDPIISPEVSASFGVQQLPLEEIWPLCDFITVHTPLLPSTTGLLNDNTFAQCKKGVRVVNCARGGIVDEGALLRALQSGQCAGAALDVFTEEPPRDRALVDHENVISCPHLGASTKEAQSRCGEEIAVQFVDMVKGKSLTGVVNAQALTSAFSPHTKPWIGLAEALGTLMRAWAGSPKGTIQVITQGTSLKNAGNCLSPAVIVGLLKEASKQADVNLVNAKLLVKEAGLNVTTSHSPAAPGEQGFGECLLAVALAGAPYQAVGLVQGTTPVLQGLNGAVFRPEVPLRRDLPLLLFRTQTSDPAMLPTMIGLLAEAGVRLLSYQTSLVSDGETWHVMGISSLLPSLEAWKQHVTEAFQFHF

| Target | log2 fold change (erlotinib) | log2 fold change [1] | log2 fold change [2] | log2 fold change [3] | log2 fold change [4] | log2 fold change [5] | log2 fold change [6] | log2 fold change [7] | log2 fold change [8] | log2 fold change (IRAK-1-4 Inhibitor I) | log2 fold change (ibrutinib) | log2 fold change [9] | log2 fold change (ralimetinib) | log2 fold change [10] | log2 fold change [11] | log2 fold change [12] | log2 fold change [13] | log2 fold change [14] | log2 fold change [15] | log2 fold change [16] |
| --- | --- | --- | --- | --- | --- | --- | --- | --- | --- | --- | --- | --- | --- | --- | --- | --- | --- | --- | --- | --- |
| PHACTR4 isoform 2 (UniProt Q8IZ21) | 0.003 | -0.02 | 0.012 | -0.004 | -0.021 | 0.021 | 0.013 | -0.017 | 0.052 | 0.011 | -0.009 | -0.005 | -0.009 | -0.047 | -0.019 | 0.025 | -0.028 | 0.021 | -0.016 | -0.01 |
| PHKA2 (UniProt P46019) | 0.048 | -0.051 | 0.032 | 0.052 | 0.044 | -0.058 | 0.012 | 0.027 | 0.033 | 0.03 | -0.032 | 0.095 | -0.022 | -0.097 | -0.016 | -0.03 | -0.076 | 0.007 | 0.013 | -0.015 |
| PPP2R3C (UniProt Q969Q6) | -0.061 | -0.009 | -0.126 | -0.025 | -0.019 | 0.033 | -0.032 | -0.023 | -0.035 | -0.018 | 0.108 | 0.089 | 0.109 | 0.036 | -0.088 | 0.021 | -0.02 |  | 0.048 | 0.196 |
| PI4K2A (UniProt Q9BTU6) | -0.013 | -0.005 | -0.041 | 0.021 | -0.003 | 0.02 | 0.063 | 0.002 | 0.058 | 0.003 | -0.017 | 0.044 | 0.002 | -0.037 | -0.006 | -0.028 | 0.028 | -0.06 | 0 | -0.009 |
| PIK3R2 (UniProt O00459) | -0.022 | -0.02 | -0.008 | 0.097 | 0.251 | -0.09 | 0.047 | 0.068 | -0.059 | -0.01 | -0.041 | 0.242 | 0.11 | 0.029 | -0.028 | 0.008 | 0.01 | 0 | 0.07 | 0.019 |
| PUF60 isoform 2 (UniProt Q9UHX1) | 0.102 | -0.094 | 0.083 | -0.019 | -0.064 | -0.088 | -0.005 | -0.045 | 0.033 | -0.011 | 0.153 | -0.049 | 0.045 | 0.004 | -0.174 | -0.021 |  | 0.032 | -0.036 | 0.013 |
| PHGDH (UniProt O43175) | 0.033 | 0.155 | 0.05 | -0.222 | -0.092 | -0.012 | 0.04 | 0.045 | 0.021 | 0.011 | 0.03 | 0.021 | 0.013 | 0.028 | 0.012 | -0.003 | 0.013 | -0.004 | -0.012 | 0.029 |
| PHOSPHO2 (UniProt Q8TCD6) | -0.018 | -0.225 | 0.046 | -0.032 | -0.027 | -0.002 | 0.072 | 0.224 | -0.16 | -0.014 | -0.01 | 0.039 | 0.003 | 0.035 | 0.012 | -0.017 | 0.018 | 0.006 | 0.048 | 0.056 |
| PPP2R5B (UniProt Q15173) | -0.026 | 0.038 | 0.056 | -0.106 | 0.123 | 0 | 0.052 | -0.051 | -0.042 | 0.016 | 0.042 | 0.033 | 0 | -0.046 | -0.055 |  | 0.009 | 0.026 | 0.08 | -0.053 |
| PPP1R12B isoform 6 (UniProt O60237) | -0.081 | 0.025 | -0.103 | -0.08 | 0.057 | -0.053 | -0.07 | -0.123 | 0.037 | 0.153 | 0.019 | -0.112 | 0.01 | -0.251 | 0.095 |  | 0.106 | 0.142 | -0.012 | -0.194 |
| PIM1 isoform 2 (UniProt P11309) | 0.118 | -0.106 | -0.164 | 0.028 | 0.238 | 0.123 | -0.034 | -0.077 | 0.02 | -0.076 | -0.138 |  | 0.042 | 0.122 | -0.038 | -0.014 | 0.054 | 0.01 | 0.054 |  |
| PCBP2 (UniProt H3BRU6) | 0.094 | -0.272 | 0.166 | 0.061 | -0.057 | -0.034 | -0.15 | -0.196 | -0.096 | 0.009 | 0.046 | 0.016 | 0.031 | -0.018 | -0.036 | -0.055 | 0.001 | 0.141 | 0.039 | -0.031 |
| PGLS (UniProt O95336) | -0.019 | -0.026 | -0.08 | -0.039 | -0.039 | -0.077 | -0.04 | -0.112 | 0.025 | -0.043 | 0.012 | -0.08 | 0.06 | 0.008 | 0.001 | -0.012 | -0.075 | 0.038 | -0.003 | 0.077 |
| PTP4A1 (UniProt Q93096) | -0.005 | 0.01 | 0.014 | -0.001 | -0.013 | -0.022 | -0.086 | 0.05 | -0.066 | -0.014 | 0.011 | 0.027 | 0.015 | -0.071 | -0.031 | -0.113 | -0.007 | -0.012 | -0.048 | 0 |
| PDPK1 (UniProt O15530) | -0.066 | -0.007 | -0.081 | -0.047 | -0.055 | 0.005 | 0.298 | 0.552 (active) | 0.019 | 0.018 | 0.026 | 0.236 | 0.067 | -0.075 | 0.021 | 0.163 | -0.034 | -0.056 | -0.006 | -0.021 |
| PDCD10 (UniProt Q9BUL8) | -0.029 | -0.001 | -0.009 | -0.049 | -0.028 | -0.007 | 0.087 | 0.035 | -0.025 | -0.012 | 0.001 | 0.062 | 0 | -0.006 | -0.008 | -0.02 | 0.016 | 0.021 | -0.02 | -0.02 |
